According to PubChem BioAssay AID2289 (National Center for Advancing Translational Sciences (NCATS), 2010):
About 3,300 (0.97%) of roughly 340,000 compounds were called active. About 9% were inconclusive and are not listed. Calls follow the shape of the dose curve; as a rule, active = well fitted inhibition curve with a large enough effect; inconclusive = small, poorly fitted or top-dose-only effect, or effect the other way; inactive = flat fitted curve, though single readings scatter. Some of the results follow.

test: qHTS Assay for Modulators of miRNAs and/or Inhibitors of miR-21; conditions: HeLa miR-21-FLuc reporter, luciferase luminescence, 48 h; actives lower the signal; also: nearly all actives have a fitted effect of over 55% in size
How it was run: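 Compounds were titrated across several concentrations (up to approximately 40 uM) and incubated 48 hours with HeLa miR-21-FLuc reporter cells (miR-21 target sequence downstream of FLuc, endogenous miR-21). Readout was firefly luciferase luminescence after lytic detection reagent.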
Potency is read from the fitted curve at half-maximal effect.

Potency, active:
O=C(Cc1ccccc1F)Nc1ccc2c(c1)CCC2 3.29 µM
O=C(Cc1ccccc1F)Nc1ccc(SC(F)F)cc1 2.07 µM
O=C(Cc1ccc2c(c1)CCCC2)Nc1ccc2ccccc2c1 13.1 µM
COc1ccc2c(c1OC)C(=O)OC2Nc1nc(-c2cc3cc(Br)ccc3oc2=O)cs1 (centres undefined) 5.85 µM
Cc1cc(C(=O)CSc2ncccn2)c(C)n1-c1cccc(F)c1 0.736 µM
COc1cc(O)c2c(=O)c3c(OC)c(O)ccc3oc2c1 13.1 µM
CCn1c(=N)n(CC(=O)c2ccc(Cl)c(Cl)c2)c2ccccc21 6.56 µM
COc1ccc(C(=O)Cn2c(=N)n(C)c3ccccc32)cc1 0.736 µM
CCOc1cc(C2NN=C(c3ccc(C)cc3)S2)ccc1O (centres undefined) 4.65 µM
COc1ccc(C2NN=C(c3ccc(C)cc3)S2)cc1 (centres undefined) 1.17 µM
N#C/C(=N\Nc1ccc(Cl)cc1)C(=N)N1CCCCCC1 0.585 µM
N#C/C(=N\Nc1ccc(Br)cc1)C(=N)N1CCOCC1 7.36 µM
CCN(CC)C(=N)/C(C#N)=N/Nc1ccc(C)cc1 3.29 µM
Cc1ccc(N/N=C(\C#N)C(=N)N2CCCCC2)cc1 0.521 µM
Cc1ccc(N/N=C(\C#N)C(=N)N2CCOCC2)cc1 10.4 µM
N#C/C(=N\Nc1ccccc1F)C(=N)N1CCCCC1 1.65 µM
N#C/C(=N\Nc1ccccc1)C(=N)N1CCCCCC1 2.07 µM
COc1ccc(N/N=C(\C#N)C(=N)N2CCCCC2)cc1 4.65 µM
CCN=c1scc(-c2ccco2)n1/N=C/c1ccc(O)cc1 4.14 µM
Fc1ccc(OCc2nc(-c3cccs3)no2)cc1 6.56 µM
O=[N+]([O-])c1ccccc1OCc1nc(-c2cccs2)no1 2.61 µM
c1ccc(OCc2nc(-c3cccs3)no2)cc1 13.1 µM
COc1cc(OC)cc(-c2nc3cc(C)ccc3o2)c1 1.65 µM
Cc1ccc2oc(-c3ccccc3)nc2c1 6.56 µM
COc1ccc(-c2nc3cc([N+](=O)[O-])ccc3o2)cc1 0.293 µM
O=c1c2cn[nH]c2[nH]c(=S)n1-c1ccccc1F 0.927 µM
Nc1c(-c2cccs2)cnc2c(-c3ccc(F)cc3)cnn12 0.329 µM
Nc1c(-c2ccc(Cl)cc2)cnc2c(-c3ccccc3)cnn12 0.414 µM
c1ccc(-c2cc3nccc(-c4ccccn4)n3n2)cc1 3.69 µM
COc1ccc(-c2cnc3c(-c4ccc(F)cc4)cnn3c2N)cc1 0.521 µM
Nc1c(-c2ccc(Cl)cc2)cnc2c(-c3ccc(F)cc3)cnn12 0.585 µM
Nc1c(-c2ccccc2)cnc2c(-c3ccccc3)cnn12 0.0927 µM
Nc1c(-c2ccccc2)cnc2cc(-c3ccccc3)nn12 0.414 µM
Nc1c(-c2ccc(Cl)cc2)nnn1-c1ccccc1 2.33 µM
Nc1c(-c2ccc(Cl)cc2)cnn1-c1ccccc1 1.65 µM
Nc1c(-c2cccc(Cl)c2)cnc2c(-c3ccccc3)cnn12 1.65 µM
CC(=O)Nc1cccc(NC(=O)c2ccc(COc3ccccc3)cc2)c1 1.47 µM
O=C(Nc1ccccc1F)c1ccc(OCc2ccccc2)cc1 5.21 µM
CCOC(=O)C(=O)N(Nc1ccc(C)cc1)c1ccc(C)cc1 9.27 µM
O=C(O)c1ccc(N=NNc2cccc([N+](=O)[O-])c2)cc1 5.85 µM
CCOC(=O)/C(N=Nc1ccc2c(c1)OCO2)=C(\C)O 4.65 µM
CC(=O)/C(N=Nc1ccc2c(c1)OCO2)=C(\C)O 6.56 µM
C/C(=N\NC(=O)COc1ccccc1)c1cccs1 14.7 µM
C/C(=N\NC(=O)COc1ccccc1[N+](=O)[O-])c1cccs1 5.21 µM
Cc1ccn(-c2cccc(-n3ccc(C)n3)n2)n1 2.61 µM
O=C(NCC1CCCO1)C(=O)c1c[nH]c2ccccc12 (centres undefined) 18.5 µM
O=C(NC1CCCCC1)C(=O)c1c[nH]c2ccccc12 4.14 µM
O=C(Nc1ccccc1)c1cc2n(n1)C(C(F)(F)F)CC(C1CC1)N2 (centres undefined) 6.56 µM
COc1ccc(Nc2ncnc3sc(C)cc23)cc1 11.7 µM
COc1cccc(Nc2ncnc3ccccc23)c1 2.33 µM
COc1cccc(Nc2ncnc3sc(C)cc23)c1 6.56 µM
COc1ccc(Nc2cc(Nc3cccc(OC)c3)ncn2)cc1 14.7 µM
COc1cccc(Nc2ncnc3sccc23)c1 7.36 µM
COc1ccc(-c2nc(-c3ccc(Br)cc3)no2)c(OC)c1 0.585 µM
COc1ccc(-c2nc(-c3ccncc3)no2)cc1 0.464 µM
CSc1ccccc1-c1nc(-c2ccncc2)no1 1.85 µM
Cc1ccc(-c2nc(-c3ccncc3)no2)cc1C 0.585 µM
CCc1ccc(O)c(-c2cc(C(=O)Nc3cccnc3)[nH]n2)c1 2.33 µM
CC(C)n1cc(/C=N/Nc2ccc(Cl)c(C(=O)O)c2)c2ccccc21 3.29 µM
COc1ccc(/C=C/C(=O)N(C)C2CCCCC2)cc1Br 9.27 µM
CC(C)CSc1nnc2c3ccccc3n(C)c2n1 1.31 µM
Cc1ccc2oc(-c3ccc(C)c(NC(=O)/C=C/c4ccc(Cl)cc4)c3)nc2c1 3.69 µM
CCOC(=O)c1c(C)[nH]c(N=Nc2ccccc2)c1C 7.36 µM
CC1CCN(C(=O)Cn2nnc(-c3cccs3)n2)CC1 7.36 µM
CCS(=O)(=O)N1Cc2ccccc2CC1C(=O)Nc1nc(C)cs1 (centres undefined) 10.4 µM
CN(C)C(=O)c1ccc(-c2cc(C(F)(F)F)nn2C)s1 6.56 µM
COC(=O)c1ccc(COn2nnc3ccccc32)cc1 1.31 µM
COc1ccc(Nc2nc(N)nc(CSc3nnc(C)s3)n2)cc1 18.5 µM
COc1cccc(-c2nc(=S)c3c(o2)CCCC3)c1 1.85 µM
c1ccc(C2=NN(c3ccccc3)CC2)cc1 5.21 µM
Cc1nc2cc(NC(=O)Nc3cccc4ccccc34)ccc2n1C 2.93 µM
CCCCOC(=O)Nc1ccc(C(C)C)cc1 11.7 µM
COc1cc(OC)cc(C(=O)O/N=C(\N)c2ccccn2)c1 1.65 µM
O=c1c2c3c(sc2nc(NCCO)n1Cc1ccco1)CCCCC3 16.5 µM
COC(=O)c1ccc(-c2ccc(F)cc2)nc1C 6.56 µM
Cn1cc(Cl)c(C(=O)N/N=C/c2ccc3c4c(cccc24)CC3)n1 1.65 µM
CCOC(=O)/C(C#N)=C/Nc1ccccc1OC 5.21 µM
C#CCNC(=O)/C=C/c1ccc(OC)cc1 13.1 µM
O=C(NC1CCCC1)c1cc(-c2ccc(Cl)cc2)on1 1.65 µM
O=C(Nc1ccc(NC(=O)c2cccs2)cc1)c1ccco1 8.26 µM
O=C(O)c1ccc(N/N=C/c2cc3ccccc3nc2Cl)cc1 3.29 µM
Cc1c(-c2nsc(NC(=O)c3cccs3)n2)nnn1-c1ccc(F)cc1 0.521 µM
Oc1ccc(/C=N/Nc2ccc(Cl)nn2)cc1O 13.1 µM
Cc1ccc(OC(=O)COc2ccccc2C)c(-n2nc3ccccc3n2)c1 4.14 µM
Nn1c(COc2ccc(Cl)cc2)nc2ccccc2c1=O 7.36 µM
Cc1ccc(Cl)c(OCC(=O)N2CCc3ccccc3C2)c1 14.7 µM
CCCCNC(=O)c1cc(-c2ccc(F)cc2)on1 3.29 µM
Cc1nc2sc(-c3ccccc3)cc2c(=O)n1/N=C/N(C)C 3.29 µM
COc1ccc(-c2cc(=O)c3ccccc3o2)cc1 5.85 µM
O=c1cc(-c2ccccc2F)oc2ccccc12 5.21 µM
Fc1cccc2sc(Nc3nc4cc5c(cc4s3)OCO5)nc12 3.69 µM
Fc1cccc2sc(Nc3nc4cc5c(cc4s3)OCCO5)nc12 0.208 µM
O=C(O)c1ccc(N=Nc2c(O)[nH]c3ccc(Br)cc23)cc1 3.69 µM
O=C(O)c1ccc(N=Nc2c(O)[nH]c3cc(Cl)ccc23)cc1 0.165 µM
COc1cc2c(cc1OC)-c1cc(Nc3ccc4c(c3)OCCO4)nc(=O)n1CC2 8.26 µM
CCc1nc2oc3ccccc3c(=O)c2c(=O)n1-c1ccc(C)cc1 1.65 µM
Cc1cc(C)n2c(nc3ccccc32)c1C(=O)NN 10.4 µM
Clc1cc(Cl)c2nc(N3CCOCC3)sc2c1 16.5 µM
Nc1nc2c(Cl)cc(Cl)cc2s1 18.5 µM
Fc1ccc2nc(N3CCOCC3)sc2c1 16.5 µM
Clc1ccc(-c2nsc(N3CCOCC3)n2)c(Cl)c1 1.04 µM
Fc1ccc2nc(N3CCCC3)sc2c1 4.14 µM
COc1ccc(/C=C/C(=O)c2ccc[nH]2)cc1OC 5.21 µM
O=C(/C=C/c1ccc2c(c1)OCO2)c1ccc[nH]1 3.69 µM
COc1ccc(/C=C/C(=O)c2ccc[nH]2)c(OC)c1OC 14.7 µM
CC(C)CCNC(=O)c1ccc(-c2ccccc2)cc1 8.26 µM
CC(CCc1ccccc1)NC(=O)C(=O)Nc1ccccc1 (centres undefined) 1.65 µM
O=C(NCc1ccccn1)C(=O)Nc1ccccc1 6.56 µM
CC(C)CCNC(=O)C(=O)Nc1ccccc1 2.07 µM
